PubChem BioAssay (NCATS)
Inconclusive results are not listed. Activity calls are given as the source filed them. Calls follow the shape of the dose curve; as a rule, active = well fitted curve in the direction sought with a large enough effect; inconclusive = small, poorly fitted or top-dose-only effect, or another doubt; inactive = no such curve, though single readings can be large; an effect the other way counts as inactive or inconclusive. Numbered stars: 1 amine (or outer) side, 2 acyl side, 3 side chain; on linkers, the order of the positions; unused ones are H or OH. Square brackets hold non-standard residues; d marks the D form. Peptide text beside a SMILES is read from it. ξ: configuration not given here. X4 = O=C(C1CC2(c3ccc(O)cc3)c3ccccc3NC2N1[*:1])[*:2]; ξW = NC(Cc1c[nH]c2ccccc12)C(=O)O; ξY = NC(Cc1ccc(O)cc1)C(=O)O

What was measured:
[1] = test system: Zika virus NS2B-NS3 protease (linked construct); assay: Primary screen NINDS Rhodamine qHTS for Zika virus inhibitors (AID 1347160); also: nearly all actives have a fitted effect of over 55% in size; also: potency is read from the fitted curve at half-maximal effect
Outline: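 Percent inhibition, normalized to uninhibited and enzyme-free controls, is fitted to a 4-parameter Hill equation. Fluorescence change comes from a 15-min cleavage of 1.5 microM bis-peptide Rhodamine110 substrate by 25 nM linked NS2B-NS3 at room temperature.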

[2] = OV-KATE Cancer Cell Toxicity qHTS against the NCATS CANVASS Library (AID 1347345); also: potency is read from the fitted curve at half-maximal effect
Outline: (§1)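 Viability was assessed by adding CellTiter-Glo reagent to treated cultures and reading luminescence after 15min at room temperature. Treatment lasted 72 h at 37 degrees C/5% CO2, using an 11-point series on 1000 cells/well.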

[3] = HPAF-II Cancer Cell Toxicity qHTS against the NCATS CANVASS Library (AID 1347346); also: nearly all actives have a fitted effect of over 55% in size; also: potency is read from the fitted curve at half-maximal effect
Outline: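 HPAF-II cells at 1000 cells/well were treated with an 11-point concentration series for 72 hours at 37 degrees C. Viability read by CellTiter-Glo luminescence.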

[4] = UWB1.289 Cancer Cell Toxicity qHTS against the NCATS CANVASS Library (AID 1347347); also: nearly all actives have a fitted effect of over 60% in size; also: potency is read from the fitted curve at half-maximal effect
Outline: as §1

[5] = OV-SAHO Cancer Cell Toxicity qHTS against the NCATS CANVASS Library (AID 1347348); also: nearly all actives have a fitted effect of over 55% in size; also: potency is read from the fitted curve at half-maximal effect
Outline: as §1

[6] = Panc-1005 Cancer Cell Toxicity qHTS against the NCATS CANVASS Library (AID 1347349); also: nearly all actives have a fitted effect of over 60% in size; also: potency is read from the fitted curve at half-maximal effect
Outline: as §1

[7] = SW1088 Cancer Cell Toxicity qHTS against the NCATS CANVASS Library (AID 1347350); also: nearly all actives have a fitted effect of over 75% in size; also: potency is read from the fitted curve at half-maximal effect
Outline: as §1

[8] = COV-362 Cancer Cell Toxicity qHTS against the NCATS CANVASS Library (AID 1347352); also: potency is read from the fitted curve at half-maximal effect
Outline: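 Cells at 1000/well were given compound 4 h after plating in an 11-point series. Viability was read by CellTiter-Glo luminescence after 72 h at 37 degrees C.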

[9] = HEK293 18hr Apoptosis Induction qHTS against the NCATS CANVASS Library (AID 1347357)
Outline: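 Luminescent caspase-3/7 signal is measured in HEK293 cells exposed for 18 hours to an 11-point concentration series; doxorubicin serves as the plate control.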

[10] = HEK293 24hr Apoptosis Induction qHTS against the NCATS CANVASS Library (AID 1347359)
Outline: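 Caspase-3/7 activation measured as luminescence from the DEVD-based Caspase-Glo reagent, 15 min at room temperature, following 24-hour compound treatment of HEK293 cells.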

[11] = KB-3-1 Cancer Cell Toxicity qHTS against the NCATS CANVASS Library (AID 1347366); also: nearly all actives have a fitted effect of over 75% in size; also: potency is read from the fitted curve at half-maximal effect
Outline: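 Seed KB-3-1 cells at 500/well in DMEM with 10% FBS, add compounds, incubate 72 hr at 37C and 5% CO2, then add CellTiter-Glo and read luminescence after 10 minutes.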

[12] = qHTS for ATAD5 Agonist screened against the NCATS CANVASS Library (AID 1347367);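 also: luciferase reporter driven by ATAD5 which rises upon DNA damage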
Outline: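 Step one plated reporter cells and let them acclimate 5hr. Step two pinned compounds with MMS as positive and 0.46% DMSO as negative control. After 16hr incubation, fluorescence viability then luminescence were read.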

[13] = MCF7 Cancer Cell Toxicity qHTS against the NCATS CANVASS Library (AID 1347369); also: potency is read from the fitted curve at half-maximal effect
Outline: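 Cytotoxicity is measured by ATP content: MCF7 cells at 500 per well receive an 11-point compound series and, after 72 hr at 37C, are lysed with CellTiterGlo for luminescence.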

[14] = J3T Cancer Cell Toxicity qHTS against the NCATS CANVASS Library (AID 1347371); also: potency is read from the fitted curve at half-maximal effect
Outline: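 J3T dog glioma cells, 500 per well, treated 72 h at 37C with compounds (11-point qHTS); viability from ATP content by CellTiterGlo luminescence; bortezomib titration as control.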

[15] = target: Nuclear receptor subfamily 1 group I member 3 (Homo sapiens) (UniProt Q14994); assay: qHTS for Constitutive Androstane Receptor (CAR) Agonist screened against the NCATS CANVASS Library (AID 1347373);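 also: every well also contained 1.5 µM PK11195 alongside the test compound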
Outline: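 HepG2 cells stably carrying hCAR and a CYP2B6-2.2kb luciferase reporter, treated 24hr at 37C with compounds plus 1.5uM PK11195; activation by ONE-Glo luminescence, viability by CellTiter-Fluor.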

[16] = qHTS for Inflammasome Signaling Inhibitors: IL-1-beta AlphaLISA screen against the NCATS CANVASS Library (AID 1347379);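 also: human THP-1 cells primed with LPS then triggered with ATP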
Outline: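 THP-1 cells pretreated 1 hr with compound (up to 57.5 uM final), then stimulated with LPS (250 ng/mL final) and ATP (1.25 mM final). Secreted IL-1B measured by AlphaLISA after 16 hr; glyburide as positive control.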

[17] = Inflammasome Signaling qHTS Counterscreen: IL-1-beta AlphaLISA counterscreen against the NCATS CANVASS Library (AID 1347381);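 also: cell-free check with purified IL-1β in medium and no THP-1 cells; series mostly up to about 57 µM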
Outline: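 Cell-free interference check: compounds added to medium spiked with 4 pg purified IL-1β. Anti-IL-1β acceptor beads (6 ug/mL) with 0.6 nM biotinylated antibody added for 1 h at RT, then streptavidin donor beads (24 ug/mL) for 30 min in the dark. AlphaLISA read at 680/615 nm.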

[18] = Vero-766 cells viability qHTS against the NCATS CANVASS Library: Counterscreen for Zika virus inhibition assay (AID 1347394); also: nearly all actives have a fitted effect of over 60% in size; also: potency is read from the fitted curve at half-maximal effect
Outline: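 This cytotoxicity counterscreen uses African green monkey Vero 766 cells in the absence of Zika virus. Compounds are incubated with cells for 72 h, and ATP-based luminescence reports viability.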

[19] = Viability qHTS for inhibitors of the SERCaMP assay screened against the NCATS CANVASS Library (AID 1347400); also: nearly all actives have a fitted effect of over 70% in size; also: potency is read from the fitted curve at half-maximal effect
Outline: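 SH-SY5Y-GLuc SERCaMP MJH297-derived cells, 1000/well, plated 4 h, then exposed to compounds in an 11-point qHTS series for 48 h at 37C. Viability read as CellTiter-Glo luminescence.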

[20] = 10-beta competent E. coli microbial cell viability qHTS against the NCATS CANVASS Library (AID 1347376); also: series mostly up to about 46 µM
Outline: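 10-beta competent E. coli (0.2 OD) were exposed overnight at 37C to compounds in an 11-point series. Viability was read as ATP-dependent BacTiter-Glo luminescence after 20 min at room temperature.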

Measured: Potency

Nuclear receptor subfamily 1 group I member 3 (Homo sapiens), sequence (Q14994 whole entry, looked up): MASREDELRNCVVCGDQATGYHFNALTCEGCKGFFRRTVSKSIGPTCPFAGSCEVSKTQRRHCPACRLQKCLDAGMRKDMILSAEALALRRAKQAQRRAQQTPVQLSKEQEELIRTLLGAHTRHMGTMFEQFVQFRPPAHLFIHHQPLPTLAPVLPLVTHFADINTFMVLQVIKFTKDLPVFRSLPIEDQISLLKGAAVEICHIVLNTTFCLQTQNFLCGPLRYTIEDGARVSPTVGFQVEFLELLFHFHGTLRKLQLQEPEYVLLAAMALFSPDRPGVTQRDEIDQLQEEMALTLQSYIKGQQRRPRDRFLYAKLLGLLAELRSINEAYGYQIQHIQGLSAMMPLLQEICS

O=C1c2c(O)cc(O)cc2O[C@@H](c2ccc(O)cc2)[C@@H]1c1c(O)cc(O)c2c(=O)cc(-c3ccc(O)c(O)c3)oc12
active: [1] 3.92 µM
not listed: [20]
inactive: all other assays above

C=C1/C=C\C(CCC)=C\c2csc(n2)C(C)NC(=O)C[C@@]2(CC(=O)O)CCC(=C)[C@H](C1)S2 (some centres undefined)
active: [1] 2.77 µM
inactive: all other assays above

CO[C@@H]1C[C@@H](C[C@H]2CC[C@H](C)[C@H]([C@@H](C)C(=O)O)O2)O[C@]2(O[C@](C)([C@H]3CC[C@@](C)([C@@H]4O[C@@H]([C@H]5O[C@](C)(O)[C@H](C)C[C@@H]5C)C[C@@H]4C)O3)C[C@H]2C)[C@@H]1C
inactive: [9] | [10] | [12] | [15] | [20] | [17]
active: [1] 11 µM | [2] 4.72 µM | [3] 9.43 µM | [4] 3.34 µM | [5] 94.1 nM | [6] 3.75 µM | [7] 16.8 nM | [8] 4.72 µM | [11] 14.8 µM | [13] 14.7 µM | [14] 118 nM | [16] 5.44 µM | [18] 4.67 µM | [19] 10.7 µM

CC1C(=O)C23CCC1C[C@]21O[C@@H]2C(C)(C)C=CC(=O)[C@@]23COC1=O (some centres undefined)
active: [1] 31.1 µM
inactive: all other assays above

C=C1[C@H]2CC[C@@]3(C=CC(=O)[C@@](C)(CCC(=O)Nc4c(O)ccc(C(=O)O)c4O)C3C2)[C@H]1O (some centres undefined)
active: [1] 44 µM
inactive: all other assays above

C[C@@]12CCC[C@@](C)(C(=O)O)[C@H]1C[C@@H](O)[C@]13C[C@H]4C[C@H](O[C@@]4(C)C1)[C@@H]23
active: [1] 31.1 µM
inactive: all other assays above

C=C1C[C@@]23C=CC(=O)[C@@](C)(CCC(=O)Nc4c(O)ccc(C(=O)O)c4O)C2C[C@@H]1C(O)C3 (some centres undefined)
active: [1] 44 µM
inactive: all other assays above

C/C1=C\CC(=O)/C=C/C=C\c2csc(n2)[C@@H](C)NC(=O)C[C@@](S)([C@@H](C)C(=O)O)CC1
active: [1] 7.82 µM
inactive: all other assays above

CC[C@H](C)[C@H](NC(=O)C(Cc1ccc(O)cc1)NC(=O)C(Cc1c[nH]c2ccccc12)NC(=O)[C@H](C)N)C(=O)N1C(C(=O)NC(Cc2ccc(O)cc2)C(=O)O)CC2(c3ccc(O)cc3)c3ccccc3NC12 (some centres undefined) (H-A[ξW][ξY]I[X4][ξY]-OH)
active: [1] 9.84 µM
inactive: all other assays above

COc1cc(O)c2c3c(c(O)cc(C)c13)C(=O)OC2
active: [1] 22 µM
inactive: all other assays above

O=Cc1ccc2n1C[C@@]1(C[C@H](O)[C@@H](CO)O1)OC2
inactive: all assays above
